Over roughly 33,000 sequences, “e-score” has its median near -0.038; the highest 2% begin near 0.33. Only a selection was taken, and the highest values are over-represented in it overall.
biological target: T1, GST-Rok-C97-191 (Bacillus subtilis subsp. subtilis str. …, UniProt O34857 97-191); assay: protein binding microarray; Rok is a gene silencer of Bacillus subtilis; high values mean tight binding; settings: protein: recombinant; tags: GST (pTH5325, pDEST15-Magic modified); dsDNA, one strand shown
T1 sequence: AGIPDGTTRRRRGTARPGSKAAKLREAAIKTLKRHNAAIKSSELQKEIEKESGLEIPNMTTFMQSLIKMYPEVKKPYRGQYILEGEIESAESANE
Procedure, shortened: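 Every oligonucleotide joins a 25-mer constant primer to a 35-mer variable part drawn from a de Bruijn sequence of order 10, so each non-palindromic 8-mer appears at least 32 times and each palindromic 8-mer 16 times. The preference for every 8-mer is reported as a unitless, rank-based enrichment score (E-score). This score spans 0.5 for the most favored 8-mer to −0.5 for the most disfavored.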

Sequence	binding signal [E-score]
GCCGTAAA	-0.0195
CTTAATAC	0.0879
AAGAACTT	-0.176
ACAATATG	0.146
AGAACTAC	0.369
CTAGTAGA	0.382
AAATGCTT	-0.000293
AAACGTTA	0.0818
CTACTTCA	0.207
TAAGTACA	0.35
AGTAATCG	0.0918
AAATTATG	0.224
AGAAGCTC	-0.0476
TAAGCATA	0.00925
CTATAGTC	0.122
AGCTACTG	0.233
ATTACCAA	0.333
ATTTCGCG	0.158
GCTTTCAA	-0.116
GAGGCTGA	-0.165
CAACGGAC	-0.085
ACGTGGGG	-0.173
TACTACCA	0.404
AATATGTA	0.375
CTCTATAA	0.0363

Sequence	binding signal [E-score]
ATACTAAA	0.39
AGTTTCCG	0.112
ACTACATG	0.307
CTGGGAAA	-0.136
CTTAGCGC	0.0409
ACGACCGT	0.00992
AAAAAATA	0.323
TAGATATA	0.359
AAACTAGC	0.337
CTTATACA	0.263
TTGTACAA	0.342
AAAATGTA	0.316
AATTCTAC	0.421
TATTCCCA	0.217
AAGTAACA	0.177
AAGTGGCC	-0.135
AACATATC	0.233
GAAAACCA	-0.143
CCGCAAGA	-0.109
ACTCACTG	0.00942
ATAGCTAG	0.271
AAAAACTC	0.113
CCTCGCTC	-0.125
AATATCGT	0.204
CGTTTGTA	0.113

Sequence	binding signal [E-score]
CTTTTATA	0.236
GGATATAA	0.3
ACTTTGGA	-0.0486
GAGCTTAC	-0.189
GATTTCAA	0.0221
AATCTACC	0.447
CGAACTAA	0.135
AAAATGTG	0.218
CTATAGAA	0.283
TCGTAGAA	0.236
ATTTTCCG	0.329
ATATAGGG	-0.00212
CGAGTAAA	0.128
ATACTATG	0.254
CAATTATA	0.291
TACTGAGA	0.0745
ACAAAAAA	0.136
ATGGTACA	0.199
AACTACTA	0.465
ACAACCAC	-0.126
AAACTAAC	0.308
ATCTAGTC	0.287
CGGCCGAG	-0.169
ATGCTATA	0.35
GTATATGA	0.224

Sequence	binding signal [E-score]
CGAACTAG	0.299
CGACGACC	-0.148
ACGTATAC	0.137
CGAGTCTA	-0.0403
GAGAAATA	0.345
CTAACTCC	-0.00723
ACTCTACT	0.273
AATCTGTG	-0.0756
ACGATGCT	0.0784
AGGTAGTG	-0.0194
GGATTCTA	0.293
AGTGGATG	-0.131
AGTTACAG	0.193
CGTTTCTC	-0.0794
GTCAATTA	0.163
TATACTAA	0.382
GCGATGCC	-0.131
AAATAGCT	0.336
AATACTGT	0.083
AATCTAGA	0.331
CACAAGTA	0.205
ACCTACCT	0.154
CAGAGAGA	-0.071
CGCTAGTC	-0.137
ATACCATA	0.267

Sequence	binding signal [E-score]
GTTGAAAA	-0.013
AGGGCACA	-0.171
ATTATACG	0.388
TAACGTTA	0.339
AATACTCG	0.0344
AACTAGTT	0.439
ACCATTGG	-0.182
GACAACTA	0.295
CCTTCAAC	-0.0251
CAATAGTC	0.0177
GTATAAAA	0.32
AAGTAAAC	0.116
ATTTGTAA	0.203
CATTTATA	0.354
GAGATGAA	-0.0161
GCTGATTA	0.0269
AAGACCGG	-0.0043
AGTAGCTC	0.14
TACCGATA	0.339
TATACAAA	0.347
CTACTAGC	0.256
ATATAGTC	0.225
TAAATCGA	0.0722
CACTACCA	0.0866
CCTATAAG	0.0895

Sequence	binding signal [E-score]
ACTATATC	0.284
CTTCCTCA	-0.0806
ATTTTACG	0.268
AAAATTAT	0.239
ATGTACCC	0.0999
AGTATATC	0.261
CTATAATC	0.222
CGAGAAGA	-0.0403
AACTATCT	0.294
CATTAATA	0.186
ACTACTAT	0.46
ACGGTAGC	0.0805
AAGGATGA	-0.0751
AGAGGCAT	0.0046
AAATAGTA	0.427
GATTACTA	0.354
AATTACTG	0.253
CTACTATA	0.371
CGAAGCTA	0.0414
GTAAATAC	0.336
ACCTACTC	0.0493
CATACTAG	0.285
GGACGTCC	-0.0863
CTGTCCAA	-0.154
GAAATATA	0.305

Sequence	binding signal [E-score]
CACATTAG	0.175
CCGACTAG	0.0252
CCTATCGA	0.117
ATGCTCCG	-0.113
ATTGATAC	0.22
ATAGTTGA	0.215
ACAGGTTC	-0.0931
CAAACTCC	-0.063
ACCTAGTA	0.233
AGTCGATC	-0.00304
ACTATAGT	0.411
GGAAACTA	0.354
TAGATAAA	0.292
AACGAGAG	-0.0985
GCAACTAC	0.239
CTAGTTTA	0.378
GACTACAA	-0.00391
ATACTTTA	0.196
GATTCTAC	0.406
AAATATTC	0.219
CGATAAGA	0.0724
GCATGCTA	0.0693

From publication PMC6212790, “How bacterial xenogeneic silencer rok distinguishes foreign from self DNA in its resident genome”
